Screens: PubChem, National Center for Advancing Translational Sciences (NCATS)
The list is not random: actives were taken first. Their share in the collection is about 14%.
A350 fluor: A350 region autofluorescence. max dye-equivalent concentration, M. actives 11% (n = 59,000). Compound autofluorescence, 340/450 nm, Alexa 350 dye-equivalents; active compounds read high. AID 590; in the data active means max dye-equivalent concentration above about 10 nM; inconclusive means mostly about 1.1 nM to 9.6 nM
HSD17B inhib: inhibitors of human HSD17B10 dehydrogenase; Q99714; recombinant HSD17B10, NADH fluorescence kinetic; Potency, µM (top dose mostly 57.1 µM), hits mostly inhibitors; actives 7.6% (n = 75,000); AID 893;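 further: the protocol describes HADH2 (HSD17B10) and not the HSD17B4 of the title; nearly all actives have a fitted effect of over 70% in size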
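Enzyme plus compound, 15 min room temperature; substrate mix added (NAD+ 1 mM, beta-hydroxybutyryl-CoA 90 uM final); plates read kinetically for NADH fluorescence. HADH2 was His-tagged, E. coli-derived, 20 nM.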
AID923: qHTS Assay for Allosteric/Competitive Inhibitors of Caspase-1: Spectroscopic Profiling in AFC Spectral Region | compound fluorescence, AFC spectral region (405/520 nm) | Potency, µM (series often up to 57.5 µM), usual class: activators | actives 1.1% (n = 75,000)
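Titrations up to 57 uM read every 20 sec for 3 min (405/520 nm) with 50 nM caspase 1 and 5 uM Ac-WEHD-AFC, pH 7.5 HEPES buffer. Fluorescence-vs-time intercept gave baseline, scaled against on-plate AFC standard.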
HADH2 inhib: HADH2 (human) dehydrogenase inhibition | Q99714 | AID 886 | Potency, µM (titrated, usually from 57.1 µM), actives largely listed as inhibitors | recombinant HADH2, NADH fluorescence, beta-hydroxybutyryl-CoA | actives 3.4% (n = 73,000); further: nearly all actives have a fitted effect of over 60% in size
Target sequence (Q99714 whole entry, looked up, one chain of several): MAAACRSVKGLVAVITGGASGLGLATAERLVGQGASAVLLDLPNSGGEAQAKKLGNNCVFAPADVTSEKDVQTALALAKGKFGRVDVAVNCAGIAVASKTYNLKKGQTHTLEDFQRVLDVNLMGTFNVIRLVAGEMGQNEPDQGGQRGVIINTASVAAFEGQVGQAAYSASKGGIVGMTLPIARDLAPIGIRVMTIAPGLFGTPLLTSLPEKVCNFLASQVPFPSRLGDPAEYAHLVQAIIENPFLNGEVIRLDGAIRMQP
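NADH fluorescence (ex 360/em 450 nm) read every 30 s for 4 min; activity taken as last-minus-first time point difference. Enzyme 20 nM, NAD+ 1 mM, beta-hydroxybutyryl-CoA 90 uM, pH 9.0 Tris buffer.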
CRE-bla Fsk: modulators of forskolin-stimulated CRE signaling in CHO cells; CHO CRE-bla reporter (cAMP response element driving beta-lactamase), forskolin EC10, beta-lactamase ratio; Potency, µM (highest dose often 38.2 µM), usual class: activators; actives 2.5% (n = 71,000); active means well fitted activation curve with a large enough effect in the signal ratio, with a control signal flat, not every such curve was filed as active; inconclusive means small, poorly fitted or top-dose-only effect, or effect the other way, or a change in a side signal; the % refers to the signal ratio
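Using CellSensor CRE-bla CHO cells in Opti-MEM with 0.5% dialyzed FBS, compounds were titrated with EC10 NKH 477 for 3 h at 37 °C. CCF4 ratio (460/530 nm) gave %Activity; AC50 derived.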
4-MU autofl: compound fluoresces in the 4-MU spectral region. compound autofluorescence, 340/450 nm, 4-MU equivalents; active compounds read high. max dye-equivalent concentration, M. actives 11% (n = 59,000). AID 589; in the data active means max dye-equivalent concentration above about 10 nM; inconclusive means mostly about 1.1 nM to 9.6 nM
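Compounds in 100 mM Tris, pH 8.0, incubated 15 min at room temperature, then fluorescence read at 340 nm excitation/450 nm emission. Signal converted to 4-MU dye-equivalent concentration using an on-plate six-point 4-MU standard curve.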
A number is an active result; 0 = inactive; ? = inconclusive; - = not tested or not shown; ! = a repeat was not active; [ ] = another dose, or the depositor's remark. Unless noted, the call rests on the fitted dose curve; in most records, active means well fitted curve in the direction sought with a large enough effect; inconclusive means small, poorly fitted or top-dose-only effect, or another doubt; inactive means no such curve, though single readings can be large; an effect the other way counts as inactive or inconclusive.

SMILES	A350 fluor	HSD17B inhib	AID923	HADH2 inhib	CRE-bla Fsk	4-MU autofl
CCn1c(=O)cc(SCC(=O)NCc2ccccn2)c2ccccc21	0	?	0	0	7.9µM	0
Cc1cccc(-n2c(N)cc(=O)nc2SCC(=O)Nc2cc(C)on2)c1	0	0	0	0	0	0
COCCNC(=O)CN(C(=O)CCC(=O)Nc1ccccn1)c1ccc(F)cc1	0	0	0	0	0	0
CCOC(=O)c1sc2nc(N3CCOCC3)c3c(c2c1N)CCCC3	6e-07M	3.2µM	0	3.2µM	?	8e-07M
Cn1c2ccccc2c2ncn(Cc3ccco3)c(=O)c21	?	25µM	0	?	10µM	?
Clc1ccc(-n2ncc3c(NCc4cccs4)ncnc32)cc1	0	-	-	-	-	0
Nc1c(C(=O)NCc2ccco2)sc2nc(N3CCOCC3)c3c(c12)CCCC3	2.7e-08M	-	-	-	-	2.4e-08M
CN(Cc1ccccc1)c1ncnc2c1cnn2-c1ccccc1	0	?	0	0	10µM	0
CCOc1ccc(C2CC(=O)NC3=C2C(=O)CCC3)cc1 (stereo not drawn)	0	0	0	0	0	0
CCOC(=O)c1c(-c2ccc(C)o2)csc1NC(=O)COC(=O)c1cccs1	0	0	0	?	0	0
O=C(/C=C\c1ccc(O)c(O)c1)O[C@@H](Cc1ccc(O)c(O)c1)C(=O)O	-	16µM	0	0.025µM	0	-
CN(CC(O)COCc1cccs1)C1CCCCC1 (stereo not drawn)	2.8e-08M	0	0	0	0	2.8e-08M
COc1cc2c(cc1OC)C(C(=O)N1CCOCC1)C(c1cccs1)N(C)C2=O (stereo not drawn)	0	0	0	0	?	0
CCOC(=O)c1c(C)n(C)c2ccc(OCC(O)Cn3nc(C)cc3C)cc12 (stereo not drawn)	0	0	0	0	13µM	0
COc1ccc(-c2nnc3sc(C(C)N4C(=O)c5ccccc5C4=O)nn23)cc1 (stereo not drawn)	-	0	0	0	10µM	-
CC(=O)N[C@H](CS)C(=O)O	0	0	0	?	0	0
COCc1[nH]nc2c1C(c1ccccc1OC)C(C#N)=C(N)O2 (stereo not drawn)	0	0	0	0	0	0
CCCOc1ccccc1NC(=O)CC1Nc2ccccc2NC1=O (stereo not drawn)	1.28e-08M	?	0	0	?	?
O=C(CSc1n[nH]c(-c2ccc(S(=O)(=O)N3CCCCC3)cc2)n1)Nc1nccs1	0	25µM	0	25µM	0	0
CCOC(=O)C1CCN(C(=O)CCNC(=O)c2cc(OC)c(OC)c(OC)c2)CC1	?	0	0	0	0	3.7e-08M
O=C(Nc1scc(-c2ccc(F)cc2)c1C(=O)O)c1ccco1	0	0	0	0	0	0
Oc1ccc(/C=C/c2cc(O)cc(O)c2)cc1	?	32µM	0	32µM	0	?
COc1ccc(S(=O)(=O)NCCSc2ccccc2)cc1OC	-	0	0	?	0	-
O=C(Nc1nnc(-c2ccccc2Cl)o1)c1ccco1	0	0	0	0	0	0
CCOC(=O)N1CCC(NC(=O)c2cccnc2SC)CC1	0	0	0	0	0	0
SMILES	A350 fluor	HSD17B inhib	AID923	HADH2 inhib	CRE-bla Fsk	4-MU autofl
Nc1nc(SCC(=O)NCc2ccco2)[nH]c(=O)c1-c1ccccc1	0	0	0	0	0	0
Cc1cccc(-n2ncc3c(NCc4ccco4)ncnc32)c1	0	-	-	-	-	0
Cc1ccc2nc3c(cc2c1)CN(Cc1ccco1)C(=NCC1CCCO1)S3 (stereo not drawn)	?	0	0	?	0	0
CCOC(=O)C1=C(C)N(C)C(C)=C(C(=O)OCC)C1c1cccnc1	1.1e-08M	0	0	0	?	?
CCc1cc2c(=O)c(-c3nc4ccccc4n3C)c(C)oc2c(CN2CCN(CCO)CC2)c1O	-	?	0	?	-	-
COc1ccc2cc(CCNC(=O)C(C)C)c(=O)[nH]c2c1	-	?	0	0	0	-
CCSc1nc2c(c(=O)[nH]1)C(c1ccncc1)C(C(=O)OC(C)C)=C(C)N2 (stereo not drawn)	?	0	0	0	?	?
c1ccc(CN2CCN(CCN3CCn4c3nc3ccccc34)CC2)cc1	0	0	0	0	0	0
O=C(Cc1cccs1)N1CCN(c2nc(-c3ccc(Cl)cc3)cs2)CC1	0	0	0	?	0	0
CCn1nc(C(=O)OCC(=O)N2CCc3ccccc32)c2ccccc2c1=O	0	0	0	0	?	0
Cc1cccc(C)c1NC(=O)[C@H](C)N	0	0	0	0	0	0
COc1cccc2sc(Nc3nnc(-c4ccccc4Cl)o3)nc12	-	?	0	0	5µM	-
O=C(CSc1nnc2ccccn12)c1ccc2c(c1)OCCO2	0	0	0	?	0	0
COc1cc2c(cc1OC)-c1nnc(C)n1C(C)(C)C2	-	0	0	0	-	-
CCOc1nc(-c2ccc(C)cc2)ccc1-c1noc(-c2cccnc2)n1	?	7.94µM	0	?	0	?
CCn1ncc(Br)c1C(=O)Nc1cc(C(=O)OC)ccc1C(=O)OC	2.69e-08M	0	0	?	0	2.84e-08M
CCCOC(=O)c1ccc(NS(=O)(=O)c2cccs2)cc1	1.33e-07M	0	0	0	0	1.45e-07M
Oc1ccc(/C=C\c2cc(O)cc(O)c2)cc1	1e-08M!	25µM	0	13µM	?	1.2e-08M!
c1ccc2c(c1)ncn2Cc1nnc2sc(-c3ccc4c(c3)OCO4)nn12	?	32µM	0	16µM	13µM	?
CCOc1cc(C2Nc3ccccc3C(=O)N2c2ccccc2OC)ccc1O (stereo not drawn)	3e-07M	-	-	-	-	2.6e-07M
Cc1nn(-c2ccccc2)c2sc(C(=O)O)cc12	0	0	0	0	?	0
COc1nc(-c2ccccc2)ccc1-c1noc(-c2ccccc2F)n1	1.66e-08M	0	0	10µM	0	1.33e-08M
COc1cccc(-c2cc(NCc3ccc(OC)cc3OC)ncn2)c1	0	0	0	0	?	0
CC(C)=CC(=O)OCC(=O)Nc1ccccc1Cl	0	0	0	0	0	0
